This is a sample that favours compounds with a hit; in the whole collection about 19% have one here.
KB-3-1 tox: qHTS assay for MDR1-selective chemotherapeutics: Primary screen using the parental adenocarcinoma cell KB-3-1. AID 1347075, 2019. hit rate 1.4% among 400,000. Potency, µM (top dose mostly 46.1 µM), usual class: cytotoxic. KB-3-1 viability, CellTiter-Glo ATP luminescence, 72 h; further: nearly all actives have a fitted effect of over 60% in size
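Here the drug-naive KB-3-1 line serves as comparator for MDR sub-line selectivity; cells received compound titrations, 72 h at 37 °C, then CellTiter-Glo readout.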
HT1080NT lethal: qHTS for induction of synthetic lethality in tumor cells producing 2HG: qHTS for the HT-1080-NT fibrosarcoma cell line; HT-1080-NT fibrosarcoma viability, CellTiter-Glo ATP luminescence, 48 h; Potency, µM (top dose mostly 46.1 µM), actives largely listed as cytotoxic; hit rate 1.6% among 360,000; AID 686970, 2013;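 further: NT is the 2HG producing partner of a matched IDH1 knockdown line; nearly all actives have a fitted effect of over 55% in size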
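Toxicity toward the 2HG-producing NT line was scored as %Activity, normalised to DMSO and no-cell wells, from CellTiter-Glo luminescence after 48 hours' treatment.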
HT1080 IDH1KD tx: qHTS for induction of synthetic lethality in tumor cells producing 2HG: qHTS for the HT-1080-IDH1KD cell line; Potency, µM (highest dose often 46.1 µM), most hits filed as cytotoxic; HT-1080 IDH1 knockdown viability, ATP luminescence, 48 h; hit rate 2% among 360,000
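Knockdown cells (IDH1KD HT-1080) received compounds 2 h after plating at 750 cells/well and were kept 48 h at 37 °C in 5% FBS RPMI. A CellTiter-Glo luminescence read gave % activity for curve fitting.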
KB-V1 MDR tox: qHTS assay for MDR1-selective chemotherapeutics: Primary screen using the drug-selected MDR subline cells KB-V1; KB-V1 MDR cells viability, CellTiter-Glo, 72 h; Potency, µM (doses to about 46.1 µM), actives largely listed as cytotoxic; hit rate 3.4% among 400,000; further: nearly all actives have a fitted effect of over 60% in size
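KB-V1, DMEM (no phenol red) + 10% FBS; cpd pin-transferred, titration series; 72 h, 37 degrees C; CellTiter-Glo, luminescence. Data normalized, curve-fit.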
DT40 TDP1 no CPT: qHTS for Inhibitors of human tyrosyl-DNA phosphodiesterase 1 (TDP1): qHTS in cells in absence of CPT. AID 686978, 2013. Potency, µM (top dose mostly 46.2 µM), hits mostly inhibitors. DT40 Tdp1-/- hTDP1 cells, no CPT, ATP luminescence, 48 h. hit rate 15% among 420,000; further: nearly all actives have a fitted effect of over 55% in size
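Readout: luminescence from CellTiter-Glo after 30 min in the dark at RT. Cells: DT40 Tdp1-/- with stable hTDP1, 400/well. Exposure: compounds alone, ≥48 hr, 37 °C.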
TDP1 cell CPT: qHTS for Inhibitors of human tyrosyl-DNA phosphodiesterase 1 (TDP1): qHTS in cells in presence of CPT; chicken DT40 Tdp1-/-;hTDP1 cells + 20 nM CPT, ATP luminescence, 48 h; Potency, µM (doses to about 46.2 µM), most hits filed as inhibitors; hit rate 12% among 420,000; AID 686979, 2013; further: nearly all actives have a fitted effect of over 55% in size
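Chicken DT40 Tdp1-/- cells complemented with human TDP1, 400 cells/well, exposed to compounds plus 20 nM camptothecin for at least 48 h at 37 C; viability read as ATP content by CellTiter-Glo luminescence.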
Each line names hits and unclear results; the compound was inactive in the other large screens. The call rests on the fitted dose curve; in most records, active means well fitted curve in the direction sought with a large enough effect; inconclusive means small, poorly fitted or top-dose-only effect, or another doubt; inactive means no such curve, though single readings can be large; an effect the other way counts as inactive or inconclusive.

Cc1ccc(CCNC(=O)c2cccc(Nc3nc4ccccc4nc3-n3nc(C)cc3C)c2)cc1	DT40 TDP1 no CPT inconclusive (no result: HT1080NT lethal, HT1080 IDH1KD tx)
COc1cccc2oc3ccc(C#CC4(N)CCCCC4)cc3c(=O)c12	KB-V1 MDR tox inconclusive, DT40 TDP1 no CPT 3.7µM, TDP1 cell CPT 7.3µM
O=C(NCc1ccccc1)C(c1ccc(C(F)(F)F)cc1)n1c(=O)c(-c2ccco2)nc2ccccc21 (stereo unspecified)	KB-V1 MDR tox inconclusive, DT40 TDP1 no CPT 21µM, TDP1 cell CPT inconclusive
CCCc1nc2c3ccccc3ccn2c1Cc1ccc(C)cc1	HT1080NT lethal inconclusive, HT1080 IDH1KD tx inconclusive, DT40 TDP1 no CPT inconclusive, TDP1 cell CPT 21µM
O=C(C1CCCN(Cc2ccccc2)C1)N1CCc2ccccc2C1 (stereo unspecified)	KB-V1 MDR tox 23µM, DT40 TDP1 no CPT inconclusive, TDP1 cell CPT inconclusive
CC(C)(C)c1ccc(-c2nnc(-c3ccccc3NC(=O)c3ccc(F)cc3F)o2)cc1	DT40 TDP1 no CPT inconclusive, TDP1 cell CPT inconclusive (no result: HT1080NT lethal, HT1080 IDH1KD tx)
Cc1ccccc1OCC(=O)Nc1ccc2c(c1)Cc1ccccc1-2	HT1080 IDH1KD tx inconclusive
Cc1ccccc1NC(=O)c1cccc(NC(=O)c2ccccc2C(=O)O)c1	none
CCNc1nc(CC)nc2c1oc1ccccc12	KB-V1 MDR tox inconclusive
COc1cccc2c1-c1c(O)cccc1C2=O	none
CCOC(=O)/C=C/C(=O)Nc1ccc(Oc2ccccc2)cc1	HT1080NT lethal 7.3µM, HT1080 IDH1KD tx 16µM, DT40 TDP1 no CPT inconclusive, TDP1 cell CPT inconclusive
O=C(Nc1ccccc1N1CCN(C(=O)c2ccc(Cl)cc2)CC1)c1ccc([N+](=O)[O-])o1	KB-3-1 tox 21µM, HT1080NT lethal inconclusive, HT1080 IDH1KD tx inconclusive, KB-V1 MDR tox inconclusive, DT40 TDP1 no CPT inconclusive, TDP1 cell CPT 21µM
CCOc1ccc(CCNC(=O)C2CCN(c3nn4c(=O)cc(C)nc4s3)CC2)cc1OCC	none
O=C(C1=C[C@@H](c2ccc(C(F)(F)F)cc2)C[C@@H](OCc2ccc(CO)cc2)O1)N1CCN(Cc2ccc3c(c2)OCO3)CC1	HT1080 IDH1KD tx inconclusive, KB-V1 MDR tox inconclusive, DT40 TDP1 no CPT 21µM, TDP1 cell CPT 21µM
O=c1[nH]c(CO)nc2c1oc1ccccc12	none
CCCCCCCCCCCCCCCC[n+]1ccc(/C=C/c2c(C)[nH]c3ccccc23)cc1	KB-3-1 tox 1.3µM, DT40 TDP1 no CPT 0.4µM, TDP1 cell CPT 1µM (no result: HT1080NT lethal, HT1080 IDH1KD tx)
O=S(=O)(Nc1ccc(F)cc1)c1ccc(NS(=O)(=O)c2cccs2)cc1	none
CCOC(=O)c1ccc(N(C(=O)c2ccco2)C(C(=O)NC2CCCC2)c2ccncc2)cc1 (stereo unspecified)	DT40 TDP1 no CPT inconclusive
O=C1C=C(NCCc2cc(Br)c(O)c(Br)c2)C(=O)c2ncccc21	KB-3-1 tox 7.31µM, HT1080NT lethal inconclusive, HT1080 IDH1KD tx 10.3µM, KB-V1 MDR tox 5.8µM, DT40 TDP1 no CPT 2.06µM, TDP1 cell CPT 1.16µM
CCOc1ccc(-n2c(C)cc(/C=N/Nc3nc(C)cc(=O)[nH]3)c2C)cc1	DT40 TDP1 no CPT 12µM, TDP1 cell CPT 16µM
O=C(O)C1C2C=CC(O2)C1C(=O)Nc1cccc(C(F)(F)F)c1 (stereo unspecified)	KB-V1 MDR tox inconclusive
CCCCCNC(=O)C(c1ccc(C#N)cc1)n1c(=O)c(-c2ccco2)nc2ccccc21 (stereo unspecified)	DT40 TDP1 no CPT inconclusive, TDP1 cell CPT inconclusive
COC(=O)c1sc2ccccc2c1S(=O)(=O)N1CCN(c2ccc(C(C)=O)cc2)CC1	DT40 TDP1 no CPT inconclusive, TDP1 cell CPT 16µM (no result: HT1080NT lethal, HT1080 IDH1KD tx)
CCOC(=O)C1CCN(Cc2cc(=O)oc3cc(C)c(Cl)cc23)CC1	DT40 TDP1 no CPT 23.1µM, TDP1 cell CPT inconclusive
CN1CC(=O)N2[C@H]3c4ccccc4OC[C@@H]3[C@H](c3ccccc3)[C@]2(C)C1=O	none
Cc1nc(NC(C)C)c2oc3ccccc3c2n1	DT40 TDP1 no CPT 13µM, TDP1 cell CPT inconclusive
N#Cc1ccccc1Cn1c(SCC(=O)Nc2ccc(F)cc2)nc2ccccc21	DT40 TDP1 no CPT inconclusive, TDP1 cell CPT inconclusive (no result: HT1080NT lethal, HT1080 IDH1KD tx)
CCNC(=S)Nc1cccc(F)c1C	none
CCOc1ccc(CN(C)C(=O)c2cccc(S(=O)(=O)Nc3ccccc3OC)c2)cc1OC	DT40 TDP1 no CPT 14.6µM, TDP1 cell CPT inconclusive
COc1ccc(C(=O)N/C(=C/c2cccs2)C(=O)NN)cc1OC	none
Cc1ccc(NC(=O)c2cc(S(=O)(=O)N3CCC(C)CC3)cn2C)cc1Cl	none (no result: HT1080NT lethal, HT1080 IDH1KD tx)
Cc1cc(C(=O)NCCCN2CCN(c3cc(Cl)ccc3C)CC2)n(-c2ccccc2)n1	KB-3-1 tox inconclusive, HT1080NT lethal inconclusive, HT1080 IDH1KD tx inconclusive, KB-V1 MDR tox inconclusive, DT40 TDP1 no CPT inconclusive, TDP1 cell CPT 10.3µM
CCc1nc2ccccc2c(C(=O)OCc2nnc(-c3ccccc3)o2)c1C	HT1080 IDH1KD tx inconclusive, DT40 TDP1 no CPT inconclusive, TDP1 cell CPT 18µM
c1ccc(COc2ccc(OCCN3CCCC3)cc2)cc1	DT40 TDP1 no CPT inconclusive, TDP1 cell CPT inconclusive
COc1cccc(S(=O)(=O)Nc2ccc3c(c2)OCCO3)c1	KB-V1 MDR tox inconclusive, DT40 TDP1 no CPT inconclusive, TDP1 cell CPT inconclusive
CC(C)CC(N)c1csc(NC(=O)Nc2ccccc2C(C)C)n1 (stereo unspecified)	HT1080NT lethal inconclusive, HT1080 IDH1KD tx inconclusive, KB-V1 MDR tox inconclusive, DT40 TDP1 no CPT 15µM, TDP1 cell CPT inconclusive
